Data reported in PubChem BioAssay (NCATS).
Values joined by “and” are separate entries in the source; they are usually repeats but may differ in a detail not shown here. Identical values can stand only once. Results filed as inconclusive are left out. Where a call stands in place of a potency, no number is given. Where a structure was tested more than once in an assay, its records may differ in their call. A number with no mark means an inactive call. Active and inactive are the calls of the source. Calls come from the whole dose curve; as a rule, active = well fitted curve in the direction sought with a large enough effect; inconclusive = small, poorly fitted or top-dose-only effect, or another doubt; inactive = no such curve, though single readings can be large; an effect the other way counts as inactive or inconclusive.

Columns and labels:
HEK293 = test: Cytotoxic Profiling of Annotated Libraries Using Quantitative High-Throughput Screening (AID 1296008); conditions: Five cell lines viability, CellTiter-Glo ATP luminescence, 48-72 h; max response: hits give low values; note: nearly all actives have a fitted effect of over 60% in size
How it was run: (§1)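 Cells exposed to compounds for 48 or 72 hr at 37 degrees Celsius. Viability read as ATP-coupled luminescence with CellTiter-Glo after 10 min at room temperature.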

HaCat [1] = test: as above; conditions: Five cell lines viability, CellTiter-Glo ATP luminescence, 48-72 h; max response: hits give low values
How it was run: as §1

KB-3-1 = test: as above; conditions: Five cell lines viability, CellTiter-Glo ATP luminescence, 48-72 h; max response: hits give low values
How it was run: as §1

NIH3T3 [2] = test: as above; conditions: Five cell lines viability, CellTiter-Glo ATP luminescence, 48-72 h; max response: hits give low values
How it was run: as §1

HACAT [3] = test: qHTS assay to identify novel small-molecules to repurpose for Merkel cell carcinoma treatment (AID 1296009); conditions: MCC and control cell lines, CellTiter-Glo viability, 72 h; series mostly up to 44.8 µM; note: nearly all actives have a fitted effect of over 60% in size
How it was run: (§2)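 Dose-response viability screen; 72 hr exposure at 37 degree celsius; CellTiter-Glo added, 10 min room temperature, luminescence read; RLUs scaled between no-cell and DMSO wells.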

MCC-13 = test: as above; conditions: MCC and control cell lines, CellTiter-Glo viability, 72 h; series mostly up to 46 µM
How it was run: as §2

MKL-1 = test: as above; conditions: MCC and control cell lines, CellTiter-Glo viability, 72 h; series mostly up to 46 µM
How it was run: as §2

MKL-2 = test: as above; conditions: MCC and control cell lines, CellTiter-Glo viability, 72 h; series mostly up to 46 µM
How it was run: as §2

UISO = test: as above; conditions: MCC and control cell lines, CellTiter-Glo viability, 72 h; series mostly up to 46 µM
How it was run: as §2

C33A = test: Primary qHTS to identify gynecologic anti-cancer compounds using libraries of approved drugs and bioactive compounds (AID 1345084); conditions: Gynecologic cancer cell panel viability, ATPlite luminescence, 48 h; series mostly up to 57.5 µM; note: nearly all actives have a fitted effect of over 55% in size
How it was run: (§3)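 48 h compound exposure at 37 C, 5% CO2; five-point qHTS. ATPlite luminescence readout of cell ATP.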

CAOV3 = test: as above; conditions: Gynecologic cancer cell panel viability, ATPlite luminescence, 48 h; series mostly up to 57.5 µM
How it was run: as §3

CASKI = test: as above; conditions: Gynecologic cancer cell panel viability, ATPlite luminescence, 48 h; series mostly up to 57.5 µM
How it was run: as §3

Es-2 = test: as above; conditions: Gynecologic cancer cell panel viability, ATPlite luminescence, 48 h; series mostly up to 57.5 µM
How it was run: as §3

HeLa = test: as above; conditions: Gynecologic cancer cell panel viability, ATPlite luminescence, 48 h; series mostly up to 57.5 µM
How it was run: as §3

Hek293T [4] = test: as above; conditions: Gynecologic cancer cell panel viability, ATPlite luminescence, 48 h, control line for the selectivity index; series mostly up to 57.5 µM
How it was run: as §3

JEG-3 = test: as above; conditions: Gynecologic cancer cell panel viability, ATPlite luminescence, 48 h; series mostly up to 57.5 µM
How it was run: as §3

WaGa = test: qHTS assay to identify novel small-molecules to repurpose for Merkel cell carcinoma treatment (AID 1296009); conditions: MCC and control cell lines, CellTiter-Glo viability, 72 h; series mostly up to 46 µM; note: nearly all actives have a fitted effect of over 60% in size
How it was run: as §2

MCC-26 = test: as above; conditions: MCC and control cell lines, CellTiter-Glo viability, 72 h; series mostly up to 46 µM
How it was run: as §2

HEK293T [5] = test: as above; conditions: MCC and control cell lines, CellTiter-Glo viability, 72 h; at 44.8 µM (top of the series) unless noted
How it was run: as §2

NIH3T3 [6] = test: as above; conditions: MCC and control cell lines, CellTiter-Glo viability, 72 h; at 44.8 µM (top of the series) unless noted
How it was run: as §2
Potency is the fitted concentration of half-maximal effect.

CC(O)C1C(=O)N2C(C(=O)O)=C(SC3CNC(C(=O)N(C)C)C3)C(C)C12 (stereo not drawn)
max response (HEK293): -5.51% and 0.11%
max response (HaCat [1]): 0.187%
outcome (HaCat [1]): inactive
max response (KB-3-1): 5.3%
outcome (KB-3-1): inactive
max response (NIH3T3 [2]): 0.991% and 3.69%
Potency (HACAT [3]): inactive
Potency (MCC-13): inactive
Potency (MKL-1): inactive
Potency (MKL-2): inactive
Potency (UISO): inactive
Potency (C33A): inactive
Potency (CAOV3): inactive
Potency (CASKI): inactive
Potency (Es-2): inactive
Potency (HeLa): inactive
Potency (Hek293T [4]): inactive
Potency (JEG-3): inactive

O=C(CCCCCCC(=O)Nc1ccc([C@H]2O[C@@H](CSc3nc(-c4ccccc4)c(-c4ccccc4)o3)C[C@@H](c3ccc(CO)cc3)O2)cc1)NO
Potency (HEK293): 14.8 µM (active) and 18.4 µM (active)
Potency (HaCat [1]): 20.9 µM (active)
outcome (HaCat [1]): inactive
Potency (KB-3-1): 11.8 µM (active)
max response (NIH3T3 [2]): -17.5%
Potency (HACAT [3]): inactive
Potency (MKL-1): 8.33 µM (active)
Potency (MKL-2): 8.33 µM (active)
Potency (WaGa): 7.43 µM (active)
Potency (CASKI): inactive
Potency (Es-2): inactive
Potency (HeLa): inactive
Potency (Hek293T [4]): inactive

COc1ccc(-n2nc(C(N)=O)c3c2C(=O)N(c2ccc(N4CCCCC4=O)cc2)CC3)cc1
max response (HEK293): 2.24%
max response (HaCat [1]): -4.25%
outcome (HaCat [1]): inactive
max response (KB-3-1): 6.22% and -0.472%
max response (NIH3T3 [2]): -1.07% and 4.24%
Potency (HACAT [3]): inactive
Potency (MCC-13): inactive
Potency (MCC-26): inactive
Potency (MKL-1): inactive
Potency (MKL-2): inactive
Potency (UISO): inactive
Potency (WaGa): inactive
Potency (C33A): inactive
Potency (CAOV3): inactive
Potency (CASKI): inactive
Potency (Es-2): inactive
Potency (HeLa): inactive
Potency (Hek293T [4]): inactive
Potency (JEG-3): inactive

CCCCCCCCCC(=O)N[C@@H](Cc1c[nH]c2ccccc12)C(=O)N[C@H](CC(N)=O)C(=O)N[C@@H](CC(=O)O)C(=O)N[C@@H]1C(=O)NCC(=O)N[C@@H](CCCN)C(=O)N[C@@H](CC(=O)O)C(=O)N[C@H](C)C(=O)N[C@@H](CC(=O)O)C(=O)NCC(=O)N[C@H](CO)C(=O)N[C@@H]([C@@H](C)CC(=O)O)C(=O)N[C@@H](CC(=O)c2ccccc2N)C(=O)O[C@@H]1C
max response (HEK293): 3.78%
outcome (HEK293): inactive
max response (HaCat [1]): -26.3%
outcome (HaCat [1]): inactive
outcome (KB-3-1): inactive
max response (NIH3T3 [2]): -13.2%
outcome (NIH3T3 [2]): inactive
Potency (HACAT [3]): inactive
outcome (HEK293T [5]): inactive
Potency (MCC-13): inactive
Potency (MCC-26): inactive
Potency (MKL-1): inactive
Potency (MKL-2): inactive
outcome (NIH3T3 [6]): inactive
Potency (UISO): inactive
Potency (WaGa): inactive
Potency (C33A): inactive
Potency (CASKI): inactive
Potency (Es-2): inactive
Potency (HeLa): inactive
Potency (Hek293T [4]): inactive
Potency (JEG-3): inactive

COc1ccc2c(c1)CC[C@@H](CN(C)CC(=O)O)[C@H]2c1ccccc1
Potency (HEK293): 2.64 µM (active)
max response (HEK293): 2.06%
max response (HaCat [1]): 0.39%
Potency (KB-3-1): 3.32 µM (active)
max response (KB-3-1): 2.76%
Potency (NIH3T3 [2]): 7.43 µM (active)
outcome (NIH3T3 [2]): inactive
outcome (NIH3T3 [6]): inactive
Potency (C33A): inactive
Potency (CAOV3): inactive
Potency (CASKI): inactive
Potency (Es-2): inactive
Potency (HeLa): inactive
Potency (Hek293T [4]): inactive
Potency (JEG-3): inactive

NC(=O)c1c(OCc2c(F)cc(Br)cc2F)nsc1NC(=O)NCCCCN1CCCC1
Potency (HEK293): 14.8 µM (active)
Potency (HaCat [1]): 26.4 µM (active)
outcome (HaCat [1]): inactive
Potency (KB-3-1): 9.35 µM (active)
Potency (NIH3T3 [2]): 235 nM (active) and 2.06 µM (active)
Potency (HACAT [3]): inactive
Potency (MKL-1): inactive
Potency (MKL-2): inactive
Potency (C33A): inactive
Potency (Es-2): inactive
Potency (HeLa): inactive
Potency (Hek293T [4]): inactive
Potency (JEG-3): inactive

CN(C1CCc2c(c3ccccc3n2CC(=O)O)C1)S(=O)(=O)c1ccc(F)cc1 (stereo not drawn)
max response (HEK293): -3% and -8.76%
outcome (HEK293): inactive
max response (HaCat [1]): -11.8% and -5.06%
outcome (HaCat [1]): inactive
max response (KB-3-1): 7.37%
outcome (KB-3-1): inactive
outcome (NIH3T3 [2]): inactive
Potency (HACAT [3]): inactive
outcome (HEK293T [5]): inactive
Potency (MCC-13): inactive
Potency (MCC-26): inactive
Potency (MKL-1): inactive
outcome (NIH3T3 [6]): inactive
Potency (UISO): inactive
Potency (WaGa): 5.9 µM (active)
Potency (C33A): inactive
Potency (CASKI): inactive
Potency (Es-2): inactive
Potency (HeLa): inactive
Potency (Hek293T [4]): inactive
Potency (JEG-3): inactive

Clc1ccc2ncc(-c3cccc(NC4CNC4)n3)n2c1
Potency (HEK293): 18.7 µM (active)
outcome (HEK293): inactive
outcome (HaCat [1]): inactive
outcome (KB-3-1): inactive
outcome (NIH3T3 [2]): inactive
Potency (HACAT [3]): inactive
outcome (HEK293T [5]): inactive
Potency (MCC-13): inactive
Potency (MCC-26): inactive
Potency (MKL-2): inactive
outcome (NIH3T3 [6]): inactive
Potency (C33A): inactive
Potency (CAOV3): inactive
Potency (CASKI): inactive
Potency (Es-2): inactive
Potency (HeLa): inactive
Potency (Hek293T [4]): inactive
Potency (JEG-3): inactive

Cc1cc(Nc2cc(CN3CCOCC3)c3nc(C)c(Cc4ccc(Cl)cc4F)n3n2)n[nH]1
Potency (HEK293): 11.8 µM (active) and 16.4 µM (active)
Potency (HaCat [1]): 14.8 µM (active)
max response (HaCat [1]): -23.1%
Potency (KB-3-1): 4.18 µM (active) and 5.17 µM (active)
Potency (NIH3T3 [2]): 13.2 µM (active) and 11.6 µM (active)
Potency (UISO): 23.5 µM (active)
Potency (C33A): inactive
Potency (CAOV3): inactive
Potency (CASKI): inactive
Potency (HeLa): 14.1 µM (active)
Potency (Hek293T [4]): inactive

CN(C)c1nc(Cc2ccc(NC(=O)c3ccc4ccccc4c3)cc2)nc(Cl)c1CC(=O)O
max response (HEK293): -6.45%
outcome (HEK293): inactive
max response (HaCat [1]): 3.96%
outcome (HaCat [1]): inactive
outcome (KB-3-1): inactive
max response (NIH3T3 [2]): 2.84% and 3.57%
Potency (HACAT [3]): inactive
outcome (HEK293T [5]): inactive
Potency (MCC-13): inactive
Potency (MCC-26): inactive
Potency (MKL-1): inactive
Potency (MKL-2): inactive
Potency (UISO): inactive
Potency (WaGa): inactive
Potency (C33A): inactive
Potency (CASKI): inactive
Potency (Es-2): inactive
Potency (HeLa): inactive
Potency (Hek293T [4]): inactive
Potency (JEG-3): inactive

CCCNC(=O)Nc1ccc(Oc2ncnc3cc(OC)c(OC)cc23)cc1Cl
max response (HEK293): -15.3%
outcome (HEK293): inactive
max response (HaCat [1]): 0.131% and 2.87%
max response (KB-3-1): 4.92%
max response (NIH3T3 [2]): -7.41% and 0.662%
outcome (HEK293T [5]): inactive
Potency (MCC-13): inactive
Potency (MKL-1): inactive
Potency (MKL-2): inactive
Potency (UISO): inactive
Potency (WaGa): inactive
Potency (C33A): inactive
Potency (CAOV3): inactive
Potency (CASKI): inactive
Potency (Es-2): inactive
Potency (HeLa): inactive
Potency (Hek293T [4]): inactive
Potency (JEG-3): inactive
